In PubChem BioAssay (NCATS) one finds Potency, outcome and max response data, which are given here for 21 compounds.

For assay [1], the system named is CRL-7250. Description: Cytotoxic Profiling of Annotated Libraries Using Quantitative High-Throughput Screening (AID 1296008). Further: potency means the concentration at half of the fitted maximal effect. On max response: on the % scale 0 is the no-effect control and ±100 the full control effect. The following applies: Five cell lines viability, CellTiter-Glo ATP luminescence, 48-72 h; max response: stronger effect = lower value. Summed up:
(§1)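 Compounds were pin-transferred onto cells and incubated 48 or 72 hr at 37 degree Celsius, 95% humidity. CellTiter-Glo was added, plates sat 10 min at room temperature, then ATP-coupled luminescence was imaged as the viability read-out.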

The test system of assay [2] is HEK293. The assay is described as above. The following applies: Five cell lines viability, CellTiter-Glo ATP luminescence, 48-72 h; max response: stronger effect = lower value. Summed up: as §1
Assay [3] has as its system HaCat. The assay is described as above. As to conditions: Five cell lines viability, CellTiter-Glo ATP luminescence, 48-72 h; max response: stronger effect = lower value. Summed up:
as §1

For assay [4], the system named is NIH3T3. The description is as above. The following applies: Five cell lines viability, CellTiter-Glo ATP luminescence, 48-72 h; max response: stronger effect = lower value. The essentials: as §1
Assay [5] has as its system HACAT. Description: qHTS assay to identify novel small-molecules to repurpose for Merkel cell carcinoma treatment (AID 1296009). As to conditions: MCC and control cell lines, CellTiter-Glo viability, 72 h; at 44.8 µM (top of the series) unless noted. Summed up:
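Cells exposed to NPC (8-point) and MIPE (11-point) compound dilutions for 72 hr at 37 degree celsius; viability read by CellTiter-Glo luminescence, normalized to no-cell and DMSO in-plate controls.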

The structures appear in SMILES notation. Inconclusive results are not listed. A number with no mark means an inactive call. Calls of active or inactive are those of the source. The call rests on the fitted dose curve; in most records, active means well fitted inhibition curve with a large enough effect; inconclusive means small, poorly fitted or top-dose-only effect; inactive means flat fitted curve, though single readings scatter.
Further: nearly all actives have a fitted effect of over 60% in size.

With `COc1c(C)cnc(Cn2cc(C#CCC(C)(C)O)c3c(Cl)nc(N)nc32)c1C`, the Potency in assay [1] is 259 nM (active); in assay [2] it was 51.7 nM (active); in assay [3], 73.1 nM (active); in assay [4], 206 nM (active).

`CS(=O)(=O)c1ccc(Oc2cc(F)cc(C#N)c2)c2c1[C@H](O)C(F)(F)C2`: the compound was classed as inactive in assay [1]. The max response in assay [2] is 1.03%; in assay [3], -0.258%; in assay [4], -14.9%.

`CCc1c[nH]c2ncnc(N3CC[C@](N)(CNC(=O)c4ccc(F)cc4F)C3)c12`: the results for the max response in assay [1], in assay [3] and in assay [4] were -13.8%, -5.86% and 4.64%, respectively. Further, in assay [2], the Potency is 1160 nM (active).

As to `CC(=O)OC(C)(C)/C=C/C(=O)[C@](C)(O)[C@H]1C(O)C[C@@]2(C)[C@@H]3CC=C4[C@@H](C=C(O[C@@H]5O[C@H](CO)[C@@H](O)[C@H](O)[C@H]5O)C(=O)C4(C)C)[C@]3(C)C(=O)C[C@]12C` (some centres not stated), the result in assay [1], in assay [3] and in assay [4] was inactive. Besides, in assay [2], the max response is -18.4%. The outcome in assay [5] is “inactive [at 17.4 µM]”.

Take `CC(C)(C)c1ccc(C(=O)Nc2cc(Cl)c(Br)cc2C(=O)O)cc1`: the results for the max response in assay [1], in assay [3] and in assay [4] were -0.778%, -1.9% and -19.1%, respectively. The Potency in assay [2] was 23100 nM (active).

Consider `CC(=O)O[C@@H]1C[C@@]23C[C@@]24CC[C@H](O[C@@H]2OC[C@H](O)[C@H](O)[C@H]2O)C(C)(C)[C@@H]4CC[C@H]3[C@]2(C)[C@@H](O)C34O[C@H](C[C@@H](C)[C@@H]3[C@@]12C)[C@@H](C(C)(C)O)O4`, for which the max response in assay [1] was 4.08%; in assay [2], -6.78%; in assay [4], 2.71%. Further, the call in assay [3] and in assay [5] was inactive.

With `CC(=O)C1=C(O)C=C2Oc3c(C(C)=O)c(O)c(C)c(O)c3[C@]2(C)C1=O`, the compound was called inactive in assay [1], in assay [3], in assay [4] and in assay [5]. Also, the max response in assay [2] is 0.521%.

Regarding `COc1cc(N2CCC(O)CC2)ccc1Nc1nc(Nc2ccccc2S(=O)(=O)C(C)C)c2[nH]cnc2n1`, the max response in assay [1] is -7.74%. Further, the Potency in assay [2] was 5800 nM (active); in assay [3] it was 18400 nM (active); in assay [4] it was 7310 nM (active).

Turning to `Cc1ccc(NC(=O)c2ccc(CN3CCNCC3)cc2)cc1Nc1nccc(-c2cccnc2)n1`, the max response in assay [1] was -21.4%. For the same compound, in assay [2], the Potency was 10300 nM (active). In addition, the outcome in assay [3], in assay [4] and in assay [5] was inactive.

Take `COC(=O)N1CCC(n2ncc3c(N4CCOCC4)nc(-c4ccc(NC(=O)NC5CC5)cc4)nc32)CC1`: the Potency was 259 nM (active) in assay [1], 291 nM (active) in assay [2], 6510 nM (active) in assay [3] and 651 nM (active) in assay [4].

Regarding `C=CC(=O)Nc1ccc(CN2C(=O)N(c3cc(OC)cc(OC)c3)Cc3cnc(Nc4ccc(N5CCN(C)CC5)cc4)nc32)cc1`, the Potency in assay [1] is 411 nM (active); in assay [2] it was 11600 nM (active); in assay [3], 5170 nM (active); in assay [4], 8200 nM (active).

With `C[C@@H]1CN(CC(=O)N2CC(C)(C)c3ncc(Cc4ccc(F)cc4)cc32)[C@@H](CN2CCOC[C@H]2C)CN1`, the max response was -4.83% in assay [1] and -21.9% in assay [2]. For the same compound, the result in assay [3], in assay [4] and in assay [5] was inactive.

Turning to `Cc1nc2ccc(CN(C)c3ccc(C(=O)NC(CCC(=O)O)C(=O)O)s3)cc2c(=O)[nH]1` (configuration not stated), in assay [1], the compound was classed as inactive. Also, the figures for the Potency in assay [2], in assay [3] and in assay [4] were 41.1 nM (active), 10.3 nM (active) and 65.1 nM (active), respectively.

As for `COC(=O)c1cc2c(C(F)(F)F)cc(-c3ccccc3)cc2n1O`, the max response in assay [1] was -4.54%; in assay [2] it was 0.379%. Also, the compound was called inactive in assay [3], in assay [4] and in assay [5].

As for `COc1cc(N2CCC(N3CCN(C)CC3)CC2)ccc1Nc1ncc(Cl)c(Nc2ccccc2P(C)(C)=O)n1`, the Potency is 2060 nM (active) in assay [1], 5800 nM (active) in assay [2], 1840 nM (active) in assay [3] and 1640 nM (active) in assay [4].

On to `CCC(CC)C(=O)OC12C(OC(=O)C(C)C)C(C)C3(O)C(C=C(CO)CC4(O)C(=O)C(C)=CC43)C1C2(C)C` (configuration not stated), for which the max response in assay [1] is 0.624%; in assay [2] it was -5.82%. Besides, the call in assay [3] and in assay [4] was inactive. The outcome in assay [5] was “inactive [at 17.4 µM]”.

Turning to `COC(=O)C1=CO[C@@H](O[C@@H]2O[C@H](CO)[C@@H](O)[C@H](O)[C@H]2O)[C@H]2[C@@H]1C=C[C@]21C=C([C@H](C)OC(=O)/C=C/c2ccc(O)cc2)C(=O)O1`, the Potency in assay [1] is 1220 nM (active); in assay [2], 1720 nM (active); in assay [3], 3850 nM (active); in assay [4], 3060 nM (active).

Take `C/C1=C/CCC2=CC(OC2=O)C(C)(C)/C=C/C1=O` (configuration not stated): the Potency was 2310 nM (active) in assay [1], 1300 nM (active) in assay [2], 2590 nM (active) in assay [3] and 4110 nM (active) in assay [4].

Take `CN1C(=O)c2sccc2N(C)c2nc(Nc3ccc(S(N)(=O)=O)cc3)ncc21`: the Potency is 7410 nM (active) in assay [1], 11700 nM (active) in assay [2], 18600 nM (active) in assay [3] and 16600 nM (active) in assay [4].

For `CNc1cc2[nH]c(=O)n(-c3ccc(NC(=O)NS(=O)(=O)c4ccc(Cl)s4)cc3)c(=O)c2cc1F`, the call in assay [1], in assay [3] and in assay [5] was inactive. For the same compound, the max response in assay [2] was -0.0272%; in assay [4] it was 2.24%.

Turning to `Cc1nc(-c2cn3c(n2)-c2ccc(-c4cnn(C(C)(C)C(N)=O)c4)cc2OCC3)n(C(C)C)n1`, the max response in assay [1] was 4.52%. Further, the Potency in assay [2] was 6510 nM (active); in assay [3], 2910 nM (active); in assay [4] it was 5170 nM (active).
